Inconclusive results are not listed. The source made the active and inactive calls. Calls come from the whole dose curve; as a rule, active = well fitted activation curve with a large enough effect in the signal ratio in the repeat runs, with a control signal flat (not every such curve was filed as active); inconclusive = weak or mixed curves; inactive = flat fitted curve, though single readings scatter; the % refers to the signal ratio.
Assay: qHTS assay for small molecule activators of the heat shock response signaling pathway (AID 743210)
Conditions: HeLa HSE-bla reporter, beta-lactamase ratio, 5 h; series mostly up to 62.6 µM
Excerpt: U.S. Tox21 Program National Center for Advancing Translational Sciences [NCATS] NIH Chemical Genomics Center [NCGC] U.S. Environmental Protection Agency [EPA] National Institutes of Environmental Health Sciences [NIEHS] National Toxicology Program [NTP] U.S. Food and Drug Administration [FDA] Tox21 Assay Overview: Various chemicals, environmental and physiological stress conditions may lead to the activation of heat shock response/ unfolded protein response (HSR/UPR). There are three heat shock transcription factors (HSFs) (HSF-1, -2, and -4) mediating transcriptional regulation of the human HSR. To identify the compounds that activate HSR signaling, HSE-bla HeLa cell line (Invitrogen, Carlsbad, CA, USA) containing a beta-lactamase reporter gene under the control of the heat shock response elements was used to screen the Tox21 10K compound library.
Tox21 Assay Protocol Summary: The CellSensor HSE-bla HeLa cells (Invitrogen, Carlsbad, CA, USA) were dispensed at 1500 cells/6uL/well into 1536-well black wall/clear bottom plates using a Multidrop combi (Thermo Fisher Scientific, Waltham, MA) dispenser. After the assay plates were incubated at 37 C and 5% CO2 overnight, 23 nL of compounds dissolved in DMSO, positive controls or DMSO only was transferred to the assay plate by a Pintool station (Kalypsys, San Diego, CA). The plates were incubated at 37 C for 5 h. After 1 uL of LiveBLAzerTM B/G FRET substrate was added using a Flying Reagent Dispenser (Beckman Coulter, Indianapolis, IN, USA), the plates were incubated at room temperature for 2.5 h, and fluorescence intensity was measured by an Envision plate reader (PerkinElmer, Shelton, CT).

**Q.** For `CCOc1ccc2[nH]cc(C(=O)NCc3ccccc3)c(=O)c2n1`, which outcome is on record?
**A.** The outcome was “inactive”.

**Q.** Which outcome does the source give for `O=[N+]([O-])c1cc[n+]([O-])cc1` here?
**A.** Its outcome is “inactive”.

**Q.** For `O=C(/C=C/c1ccc(O)c(O)c1)O[C@@H]1C[C@](O)(C(=O)O)C[C@@H](O)[C@H]1O`, which outcome is on record?
**A.** Its outcome is “inactive”.

**Q.** With `CCOC(=S)SSC(=S)OCC` as the compound, how does the outcome read?
**A.** The outcome was “inactive”.

**Q.** For `O=C(C(=O)c1ccc(Br)cc1)c1ccc(Br)cc1`, which outcome is on record?
**A.** Its outcome is “inactive”.

**Q.** With `CCCCOCCOCCOCCOCCO` as the compound, how does the outcome read?
**A.** Its outcome is “inactive”.

**Q.** Which outcome does the source give for `CCN1CCC[C@H]1CNC(=O)c1c(OC)ccc(Br)c1OC` here?
**A.** The outcome was “inactive”.

**Q.** Which outcome does the source give for `CCN(CC)CCOc1ccc2c(c1)C(=O)c1cc(OCCN(CC)CC)ccc1-2` here?
**A.** The outcome was “inactive”.

**Q.** For `CNS(=O)(=O)Cc1ccc2[nH]cc(CCN(C)C)c2c1`, which outcome is on record?
**A.** The outcome was “inactive”.

**Q.** Which outcome does the source give for `CCCc1ccccc1` here?
**A.** Its outcome is “inactive”.

**Q.** With `Oc1ccc(Sc2ccc(O)cc2)cc1` as the compound, how does the outcome read?
**A.** The outcome was “inactive”.

**Q.** Which outcome does the source give for `Cc1cccc(Oc2ccccc2)c1` here?
**A.** Its outcome is “inactive”.

**Q.** Which outcome does the source give for `O=C1CCCCCO1` here?
**A.** The outcome was “inactive”.

**Q.** For `CC(C)c1cccc(C(C)C)c1NC(=O)NS(=O)(=O)c1cc(C(C)(C)O)co1`, which outcome is on record?
**A.** Its outcome is “inactive”.

**Q.** For `O=C1c2cccc(O)c2C(=O)c2c(O)cc(CO)cc21`, which outcome is on record?
**A.** Its outcome is “inactive”.

**Q.** Which outcome does the source give for `CC(=O)OC/C=C/c1ccccc1` here?
**A.** Its outcome is “inactive”.

**Q.** With `CC(C(=O)O)c1ccc(-c2ccccc2)c(F)c1` (stereo not given) as the compound, how does the outcome read?
**A.** Its outcome is “inactive”.

**Q.** Which outcome does the source give for `CN(C(=O)CCCOc1ccc2[nH]c(=O)ccc2c1)C1CCCCC1` here?
**A.** The outcome was “inactive”.

**Q.** With `O=c1[nH]cnc2ccccc12` as the compound, how does the outcome read?
**A.** The outcome was “inactive”.

**Q.** Which outcome does the source give for `ClC(Cl)(Cl)c1ccc(C(Cl)(Cl)Cl)cc1` here?
**A.** Its outcome is “inactive”.

**Q.** Which outcome does the source give for `CC(=O)O[C@@H]1C(=O)O[C@@H]2[C@H]1OC(=O)[C@@H]2OC(C)=O` here?
**A.** Its outcome is “inactive”.

**Q.** With `COc1ccc(C(C)=O)cc1` as the compound, how does the outcome read?
**A.** The outcome was “inactive”.

**Q.** With `CN(c1nccc(=O)[nH]1)C1CCN(c2nc3ccccc3n2Cc2ccc(F)cc2)CC1` as the compound, how does the outcome read?
**A.** Its outcome is “inactive”.

**Q.** With `Cc1ccccc1N=Nc1ccc(N=Nc2c(O)ccc3ccccc23)c(C)c1` as the compound, how does the outcome read?
**A.** The outcome was “inactive”.

**Q.** With `O=c1c2ccccc2nnn1CCl` as the compound, how does the outcome read?
**A.** Its outcome is “inactive”.

**Q.** For `FC(F)(F)C(F)(F)C(F)(F)C(F)(F)C(F)(F)C(F)(F)CCI`, which outcome is on record?
**A.** The outcome was “inactive”.

**Q.** For `N#CCc1cccc(C(F)(F)F)c1`, which outcome is on record?
**A.** Its outcome is “inactive”.

**Q.** Which outcome does the source give for `CC(C)CCCCCCOC(=O)c1ccc(C(=O)OCCCCCCC(C)C)c(C(=O)OCCCCCCC(C)C)c1` here?
**A.** Its outcome is “inactive”.

**Q.** For `CC(C)NCC(O)c1cc(O)cc(O)c1` (stereo not given), which outcome is on record?
**A.** The outcome was “inactive”.

**Q.** For `O=C(O)C(c1ccc(Cl)cc1)c1ccc(Cl)cc1`, which outcome is on record?
**A.** The outcome was “inactive”.

**Q.** Which outcome does the source give for `O=C(c1ccccc1)c1ccc2n1CCC2C(=O)O` (stereo not given) here?
**A.** Its outcome is “inactive”.

**Q.** Which outcome does the source give for `Cc1ccc(C(=O)C(C)CN2CCCCC2)cc1` (stereo not given) here?
**A.** Its outcome is “inactive”.

**Q.** For `Cn1c(=O)c2c(ncn2CC(O)CO)n(C)c1=O` (stereo not given), which outcome is on record?
**A.** Its outcome is “inactive”.

**Q.** Which outcome does the source give for `CC(=O)OCCc1ccccc1` here?
**A.** Its outcome is “inactive”.

**Q.** Which outcome does the source give for `C[C@H](CCC(=O)O)[C@H]1CC[C@H]2[C@@H]3[C@H](O)C[C@@H]4C[C@H](O)CC[C@]4(C)[C@H]3CC[C@]12C` here?
**A.** The outcome was “inactive”.

**Q.** Which outcome does the source give for `Cc1nc2ccccc2n1Cc1ccc(Cl)cc1` here?
**A.** The outcome was “inactive”.

**Q.** Which outcome does the source give for `COc1cc(C(C)(C)C)c(O)c(C(C)(C)C)c1` here?
**A.** The outcome was “inactive”.

**Q.** With `c1ccc(OCc2ccc(CCCN3CCOCC3)cc2)cc1` as the compound, how does the outcome read?
**A.** The outcome was “inactive”.

**Q.** For `CCCCCCCCC(CO)CCCCCC` (stereo not given), which outcome is on record?
**A.** The outcome was “inactive”.

**Q.** With `C=CC(=O)OCCOC(=O)CCC(=O)O` as the compound, how does the outcome read?
**A.** Its outcome is “inactive”.
